TCR activator = activates T cell receptor signaling; 330,000 tested, under 10 active; primary human leukocytes, anti-CD3, IL-2 HTRF, 48 h; Potency, µM (top dose mostly 9.22 µM), inactives show top-dose activation of IL-2 secretion, hits mostly activators; AID 504894; further: % of control where 0% means no effect
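Primary human leukocytes incubated 48 hr with anti-CD3 beads plus compound, without co-stimulation. Secreted IL-2 measured by HTRF (europium cryptate/d2 anti-IL-2 pair, 320 nm excitation, 665 nm emission).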
GRP78 ERSR act = ER stress response induction in glioma; U87-MG GRP78 promoter luciferase reporter, 16 h; Potency, µM, inactives show top-dose activation, hits mostly activators; 0.02% of 420,000 active; further: potency means the concentration at half of the fitted maximal effect; series mostly up to about 76 µM; % of control where 0% means no effect; nearly all actives have a fitted effect of over 35% in size
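ERSR induction read as luciferase luminescence (Bright-Glo, 10 min at room temperature) in stably transfected human U87-MG glioma cells exposed to compounds for 16 h, using GRP78 as sensor.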
TSHR antag = antagonists of human thyroid stimulating hormone receptor; P16473; TSHR-expressing cells, TSH-stimulated cAMP HTRF, 2 h; stronger effect = lower value; activity change, negative = inhibition, % at 11.5 µM; 0.2% of 330,000 active;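 active means activity change below a set negative limit, meaning inhibition stronger than a set level, cut at about -70% in these data; inconclusive means activity change between two set negative limits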; further: on the % scale 0 is the no-effect control and ±100 the full control effect
Target sequence (P16473 whole entry, looked up): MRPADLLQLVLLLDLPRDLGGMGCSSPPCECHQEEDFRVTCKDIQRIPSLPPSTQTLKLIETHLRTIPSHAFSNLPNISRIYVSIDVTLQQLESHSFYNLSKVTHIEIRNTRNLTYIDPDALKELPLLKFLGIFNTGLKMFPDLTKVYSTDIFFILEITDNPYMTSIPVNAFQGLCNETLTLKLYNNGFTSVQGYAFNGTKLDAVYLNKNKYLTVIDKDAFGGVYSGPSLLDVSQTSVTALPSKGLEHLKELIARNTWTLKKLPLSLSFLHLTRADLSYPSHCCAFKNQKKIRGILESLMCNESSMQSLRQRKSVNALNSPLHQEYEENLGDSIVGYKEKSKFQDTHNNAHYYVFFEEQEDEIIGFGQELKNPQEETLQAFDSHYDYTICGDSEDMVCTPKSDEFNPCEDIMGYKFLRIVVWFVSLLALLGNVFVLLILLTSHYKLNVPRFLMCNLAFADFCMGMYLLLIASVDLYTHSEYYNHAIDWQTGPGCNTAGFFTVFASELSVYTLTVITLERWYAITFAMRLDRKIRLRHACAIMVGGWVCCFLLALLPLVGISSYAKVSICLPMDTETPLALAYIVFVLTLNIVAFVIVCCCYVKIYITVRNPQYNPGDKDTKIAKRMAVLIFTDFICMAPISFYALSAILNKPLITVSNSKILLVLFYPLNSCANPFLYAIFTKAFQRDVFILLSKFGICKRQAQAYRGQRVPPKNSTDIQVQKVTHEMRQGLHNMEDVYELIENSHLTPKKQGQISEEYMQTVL
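Competitive HTRF cAMP read-out (cryptate anti-cAMP antibody, cAMP-d2; 30 min, room temperature) in freshly harvested TSHR cells. Compounds added before TSH at EC80 (4nM final), followed by 2 hours' incubation at 37 deg C.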
RGS4 inhibitor = inhibitors of human regulator of G protein signaling 4; P49798; Transcreener GDP fluorescence polarization, RGS4-accelerated GTP hydrolysis; Potency, µM (series often up to 114 µM), inactives show at the top dose activity change, negative = inhibition, hits mostly inhibitors; 0.039% of 390,000 active; AID 504845; further: potency means the concentration at half of the fitted maximal effect; on the % scale 0 is the no-effect control and ±100 the full control effect; nearly all actives have a fitted effect of over 75% in size
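MLSMR compounds (23 nl, pin-transferred) preincubated 10 min at room temperature with a 500nM (2x) first reagent, then RGS4 at 900nM (2x) plus Transcreener GDP mix added; fluorescence polarization (620/688 nm) read before and after 90 min at 30 °C.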
LDHA block = LDHA (human) enzyme inhibition | P00338 | purified LDHA, NADH/diaphorase-resazurin fluorescence; stronger effect = lower value | activity change, % (values are at about 110 or 230 µM) | 0.15% of 480,000 active | AID 1347041; in the data active means activity change below about -30%; inconclusive means mostly about -25% to -30%;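 further: plate controls were DMSO wells for no effect and wells without enzyme for full effect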
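Enzyme activity of human lactate dehydrogenase 5 (2 nM; 0.06 mM NADH, 0.2 mM pyruvate, 5 min, RT) is measured via a resazurin/diaphorase fluorescence readout of residual NADH.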
Akt phos inh = inhibitors of Akt phosphorylation; Neuro2A IGF-stimulated pAkt S473 HTRF, 20 min; stronger effect = lower value; activity change, % for hits at 50 µM; 0.32% of 360,000 active; in the data active means activity change below about -80%; inconclusive means mostly about -51% to -80%; further: on the % scale 0 is the no-effect control and ±100 the full control effect
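Single-point screen (50 µM final compound) in Neuro2A cells stimulated 20 min with 6 nM IGF at 37 deg C. After lysis, Ser473-phosphorylated Akt read by HTRF (ex 330 nm, em 615/665 nm) as the 665/615 ratio.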
The depositor's hits bear a star; i = inactive; ? = inconclusive; . = no result given; [ ] = remark or other dose. Only some compounds are listed: those with a hit (about 0.55% of all), similar ones and a draw of the others. Unless noted, the call rests on the fitted dose curve; in most records, active means well fitted curve in the direction sought with a large enough effect; inconclusive means small, poorly fitted or top-dose-only effect, or another doubt; inactive means no such curve, though single readings can be large; an effect the other way counts as inactive or inconclusive.

SMILES | TCR activator | GRP78 ERSR act | TSHR antag | RGS4 inhibitor | LDHA block | Akt phos inh
CCC(=O)Nc1nc(-c2ccc3c(c2)CC(C)N3S(C)(=O)=O)cs1 (stereo not given) | -7% | -1% | 24 | -1% | -8 | i
CCOc1cccc2cc(-c3nc(-c4ccccc4F)no3)c(=O)oc12 | . | . | . | . | -35* | .
CNc1oc(/C=C/c2ccc(OC)c(OC)c2)nc1C#N | . | . | . | . | 3 | .
Cc1ccc2nc(-c3ccccc3)cc(C(=O)NCC(=O)NC3CC3)c2c1 | . | . | . | . | 0 | .
CCc1nn(CCCC(=O)NCc2ccc(OC(C)C)cc2)c(=O)c2cc3occc3n12 | -2% | -2% | -4 | 9% | 0 | i
CN(C)c1nc(N2CCOCC2)nc(N(c2ccccc2)c2ccccc2)n1 | 0% | -1% | -3 | 17% | -4 | i
COC(=O)C1=C(C)C(c2ccc(OC)cc2OC)NC(=O)N1 (stereo not given) | 1% | -3% | -6 | -12% | -2 | -117%*
Cc1cc(=O)oc2cc(NC(=O)Cc3ccc(Cl)cc3Cl)ccc12 | . | . | . | . | -19 | .
CCC(=O)Nc1cccc(-c2cn3ccsc3n2)c1 | 10% | 5% | -7 | 13% | -1 | -105%*
Cc1ccc(C(=O)Oc2ccc(-c3nccc(-c4ccccn4)n3)cc2)cc1 | 8% | -1% | 8 | 0% | -2 | i
CCC(C)N1CCN(C(=O)c2cccc(Cl)c2)CC1 (stereo not given) | . | . | . | . | -1 | .
CC(=O)c1c(O)cc(O)c(C(C)=O)c1O | -3% | -3% | -94* | 2% | 0 | i
CCCCCCn1nc(C(=O)Nc2nc(-c3ccc(NC(C)=O)cc3)cs2)c2ccccc2c1=O | . | . | . | . | 0 | .
CCCCCCC1NC(C(=O)O)CS1 (stereo not given) | -4% | -1% | -5 | -15% | -1 | -113%*
Cc1ccc(CCNC(=O)c2cc3c(s2)-c2ccccc2OC3)cc1 | . | -5% | . | ? | -36* | .
CC(C[N+](C)(C)C)OC(=O)C1(c2ccccc2)CCCC1 (stereo not given) | -3% | -3% | 5 | -15% | -31* | i
CS(=O)(=O)NNC(=O)c1cc2cc3ccccc3nc2s1 | 3% | 4% | -4 | -4% | 10 | i
CC(C)(C)c1cc(Cl)ccc1OCCOCCN1CCCC1 | 0% | -4% | 5 | -5% | -7 | i
N#Cc1nc(COc2ccc(Br)cc2)oc1NC1CC1 | . | . | . | . | 5 | .
N#Cc1cccnc1NCc1cccnc1 | . | . | . | . | 9 | .
CSC1=C(C#N)C(c2ccccc2C)C(C#N)=C(N)N1 (stereo not given) | 0% | -2% | -25 | 7% | -36* | i
CSC1=C(C#N)C(c2ccccc2Cl)C2=C(N1)c1ccccc1C2=O (stereo not given) | 6% | 2% | 2 | -45% | 0 | i
COCCn1nnnc1C(c1ccccn1)N1CCN(c2cc(Cl)ccc2C)CC1 (stereo not given) | 5% | -6% | -12 | -37% | -4 | i
COc1ccccc1N1CCN(CC(=O)NCC2CCCO2)CC1 (stereo not given) | 0%[46.1 µM] | 1% | 21 | 14% | -43* | i
CSc1ccccc1NC(=O)CN(C)C(C)C(=O)NCc1ccc2c(c1)OCO2 (stereo not given) | 5% | -3% | -7 | 7% | -47* | i
SMILES | TCR activator | GRP78 ERSR act | TSHR antag | RGS4 inhibitor | LDHA block | Akt phos inh
O=c1cc(-c2ccc(O)cc2)oc2cccc(O)c12 | . | 2% | . | 2.1µM* | . | .
COc1ccc(C(C)=O)cc1CN1CCCc2ccccc21 | . | . | . | . | 8 | .
O=C1c2cccnc2C(O)N1Cc1ccc(F)cc1 (stereo not given) | -3%[46.1 µM] | -2% | 16 | 28% | -5 | -95%*
Cc1nc(NCc2ccco2)c(C#N)c2c1COC(C)(C)C2 | 4% | -5% | -13 | -17% | -4 | i
CC1CCCCC12NC(=O)N(CC(=O)Nc1sc3c(c1C(N)=O)CCC3)C2=O (stereo not given) | -17% | 0% | 26 | -19% | -2 | -120%*
COc1ccc(-c2csc(/C(C#N)=C\c3ccc(OC)c([N+](=O)[O-])c3)n2)cc1 | -3%[46.1 µM] | -4% | -2 | 1% | -10 | i
O=C1CCC(C(=O)Nc2cccc(C(F)(F)F)c2)N1 (stereo not given) | 0% | -4% | 2 | 0% | 0 | i

Screening results from PubChem.
